Bioassay records: PubChem BioAssay, National Center for Advancing Translational Sciences (NCATS)
Pf Dd2 inh – qHTS Primary assay for Inhibitors of Plasmodium falciparum Dd2 growth in vitro; AID 1347417, 2020; Potency, µM (series often up to 28.9 µM), for the others: at the highest dose activity, negative = inhibition, usual class: inhibitors; actives 4.3% (n = 120,000); P. falciparum Dd2 growth, SYBR Green, 72 h; active = well fitted inhibition curve with a large enough effect;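 also: plate controls were DMSO vehicle for no effect and reference drug for full effect; nearly all actives have a fitted effect of over 65% in size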
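Infected erythrocytes (Dd2, 0.3% parasitemia, 2.5% hematocrit final) are added to compound in RPMI-1640/Albumax II medium, grown 72 h at 37C in low oxygen, then lysed with saponin/Triton-X containing SYBR Green and read by fluorescence.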
An asterisk follows results filed as active; [ ] = another dose, or the depositor's remark. Shown is part of a subset that was picked to be rich in hits. Potency is read from the fitted curve at half-maximal effect.

COc1ccc(C(=O)N2CCC3(CC2)CC(CO)N(C(=O)c2ccccc2)C3)cc1 (stereo not given) was read as Pf Dd2 inh -28%.
`CCOC(=O)c1c(C)[nH]c(C)c1S(=O)(=O)N1CCC(C(=O)N2CCN(c3cccc(C)c3C)CC2)CC1` gave Pf Dd2 inh 0%.
For CC1=C(C(=O)Nc2cccnc2)C(c2ccc(Cl)cc2)n2nc(-c3ccccc3)nc2N1 (stereo not given) the results were Pf Dd2 inh inactive.
`Cc1ccc(CNC(=O)c2c(Nc3ccccc3C)sc(C(=O)c3ccc(F)cc3)c2N)cc1` gave Pf Dd2 inh -17%.
For CCCCN(C)C(=O)c1cccc2c1CCN2C(=O)Nc1ccc(OC)cc1 the results were Pf Dd2 inh 14µM*.
For CS(=O)(=O)c1ccc(OCC2(CNC(=O)N3CCOCC3)C[C@@H](O)[C@@H](O)C2)cc1 (stereo not given in full) the results were Pf Dd2 inh 20%[44.1 µM].
`CCn1cc(-c2ccc(Cl)cc2)cc1C(=O)N1CCN(C(C)C)CC1` gave Pf Dd2 inh inactive.
Cn1ccc2c(C(=O)N3CCCC(c4ccc(C(=O)O)cc4)C3)cccc21 (stereo not given) was read as Pf Dd2 inh 3%.
For O=C(c1ccc2c(c1)OCO2)N1CCc2nn(Cc3ccccc3)c(=O)n2CC1 the results were Pf Dd2 inh -7%.
Screening CC(=O)Nc1cccc(-c2cnc3n[nH]c(-c4ccc(F)cc4C)c3n2)c1 returned Pf Dd2 inh -12%[44.1 µM].
Screening CSc1ccc(NC(=O)c2cc(-c3ccc[nH]3)n[nH]2)cc1 returned Pf Dd2 inh 13µM*.
`COc1ccc(CN2CC[C@H]3COC(=O)N3c3cc(C)ccc3C2)cc1` gave Pf Dd2 inh inactive.
Screening O=[N+]([O-])c1cccc(-c2noc([C@@H]3Cc4nc[nH]c4CN3CC3CCCCC3)n2)c1 returned Pf Dd2 inh 14µM*.
O=C(Cc1cnc[nH]c1=O)N1CCC2(CC1)[C@H](O)C[C@@H]2OCCO was read as Pf Dd2 inh -17%.
For CCCOCC(=O)N1CCCC(c2cc(N3CCOCC3)nc(C)n2)C1 (stereo not given) the results were Pf Dd2 inh 7%.
For Cc1nc(-c2cccc(NC(=O)N[C@H](C)c3onc(C)c3C(=O)O)c2)no1 the results were Pf Dd2 inh 17%[44.1 µM].
C[C@@H](NC(=O)c1cnccn1)c1onc(-c2cccnc2)c1C(=O)O was read as Pf Dd2 inh 2%[44.1 µM].
For CCN(C(=O)c1ccc2c(c1)N(S(C)(=O)=O)CC2)c1ccccc1C the results were Pf Dd2 inh inactive.
Cc1cccc(Nc2nc(N)nc(CN3CC[C@@](O)(C4CCC4)[C@H](C)C3)n2)c1 was read as Pf Dd2 inh 8.9µM*.
`Cc1ccc(S(=O)(=O)c2c(Nc3ccccc3)sc(C(=O)c3ccc4c(c3)OCO4)c2N)cc1` gave Pf Dd2 inh 13µM*.
Screening CCC(=O)N1CCc2cc(CNC(=O)Cc3ccc(OC)c(OC)c3)ccc21 returned Pf Dd2 inh 23%.
CSc1ccc(-c2ccc3c(c2)C(=O)N2CCN(C(=O)C4CCCCC4)C[C@@H]2C(=O)N3)cc1 was read as Pf Dd2 inh 8.9µM*.
Screening Cc1nnc(CN2CCC(N3CCCC(C(=O)NCCc4ccccc4)C3)CC2)o1 (stereo not given) returned Pf Dd2 inh -1%.
COc1cccc(-c2noc(CC3CCN(C(=O)c4ccc(C)cc4)CC3)n2)c1 was read as Pf Dd2 inh inactive.
Screening Cc1nc2c(c(-c3ccc(O)cc3)n1)CN(Cc1ccsc1)CC2 returned Pf Dd2 inh inactive.
O=C(COc1ccccc1)N1CCN(c2cc(C(F)(F)F)ncn2)CC1 was read as Pf Dd2 inh -28%.
For COc1ccc(-n2cc(CN3CCCC(CO)C3)c(-c3cccc(F)c3)n2)cc1 (stereo not given) the results were Pf Dd2 inh 13µM*.
For Cc1cc(CNC(=O)[C@@H]2CCC[C@@H](NC(=O)NC3(c4ccccc4)CCOCC3)CN(C)C(=O)C2)no1 the results were Pf Dd2 inh -11%.
`O=c1c(S(=O)(=O)c2ccccc2)cn(Cc2ccccc2)c2cc(N3CCCC3)c(F)cc12` gave Pf Dd2 inh -5%.
`COc1ccc(CNC(=O)c2ccc(NC(=O)N3CCCCc4ccccc43)cc2)cc1` gave Pf Dd2 inh -23%.
`CCCCn1c(COc2cccc(OC)c2)nc2ccccc21` gave Pf Dd2 inh -13%.
Screening CCN(CC)c1ccc(C(=O)N2CCC(c3ccncc3)CC2)cc1 returned Pf Dd2 inh 57%[5.79 µM].
For Nc1nc(C2CC(NC(=O)c3cnn(Cc4ccccc4)c3)C2)cc(=O)[nH]1 (stereo not given) the results were Pf Dd2 inh 12%.
For CCOc1ccc(C(=O)N2CCC[C@H]2c2nc(-c3ccc(OC)cc3)no2)cc1OCC the results were Pf Dd2 inh inactive.
For O=C1C(OCC2CC2)C2(CCCCC2)N1C1CCN(Cc2cccnc2)CC1 (stereo not given) the results were Pf Dd2 inh 8.9µM*.
Screening O=C1Nc2ccccc2CNC12CCN(Cc1c[nH]c3ccccc13)CC2 returned Pf Dd2 inh -25%.
`COc1ccc(CC(=O)N2CCCC(c3ccc(C(=O)O)cc3)C2)c(OC)c1` (stereo not given) gave Pf Dd2 inh 8%.
For COCCN(C)C[C@H]1C[C@H](CO)CN(C(=O)c2ccc(SC)cc2)C1 the results were Pf Dd2 inh -11%.
CC(C)c1ccc(C(=O)NCc2ccnc3[nH]ccc23)cc1 was read as Pf Dd2 inh -21%[44.1 µM].
CC1Oc2ccc(NC(=O)c3ccc(F)cc3)cc2CN(Cc2ccccc2F)C1=O (stereo not given) was read as Pf Dd2 inh inactive.
`C#CCNC(=O)C1CCc2nnc(C3CCN(C(=O)c4ccccc4)CC3)n21` (stereo not given) gave Pf Dd2 inh 16%.
Screening Cc1nnc(N2CCC(C(=O)NC(C)C)CC2)c2nn(-c3ccc(Cl)cc3)c(C)c12 returned Pf Dd2 inh 27%.
For Cc1noc(C)c1C(=O)N1Cc2ccccc2OC2(CCN([S+](C)(=O)[O-])CC2)C1 the results were Pf Dd2 inh 9%.
For Cc1nc2cc(S(=O)(=O)N3CCOCC3)ccc2n1CCNC(=O)C1CC1 the results were Pf Dd2 inh -5%.
Screening O=C(N[C@@H]1CCN(Cc2nc3c(s2)CCCC3)C[C@H]1O)c1ccccn1 returned Pf Dd2 inh 25%.
O=C(NC1CC1)C1CN(c2ccc(F)cc2)C(=O)N1 (stereo not given) was read as Pf Dd2 inh -2%[44.1 µM].
`CN1Cc2ccccc2-n2ccnc2C12CCN(C(=O)c1ccc(Br)o1)CC2` gave Pf Dd2 inh -13%[5.79 µM].
Screening NC(Cc1ccccc1)C(=O)N1CCC2(CC1)CN(C(=O)c1ccc(Cl)cc1)CCO2 (stereo not given) returned Pf Dd2 inh 0.63µM*.
For Cc1cc2oc(=O)c(CC(=O)O)c(C)c2c2occ(-c3ccccc3)c12 the results were Pf Dd2 inh -14%.
`COCC(=O)NC1CCC12CCN(S(=O)(=O)c1cn(C)cn1)CC2` (stereo not given) gave Pf Dd2 inh -25%.
For COc1cccc(CNC(=O)CN2C(=O)NC3(CCS(=O)(=O)CC3)C2=O)c1 the results were Pf Dd2 inh -22%.
